# Reference: PubChem BioAssay (EPA / NIEHS)
# A structure can be active in one record and inactive in another. Active and inactive are the calls of the source. The calls were made as follows: active = hit-call score of the fitted dose curve at least 0.9, where 1 is the maximum; inactive = score below 0.9.
# Read-out: C-C motif chemokine 2 (Homo sapiens) (UniProt P13500)
# Assay: BSK_KF3CT_MCP1: BioMAP Diversity Plus: KF3CT Assay for Monocyte Chemoattractant Protein 1 (MCP1/CCL2) Biomarker Activity (AID 2283073)
# Details: primary human keratinocytes with fibroblasts; actives raise or lower the signal
# Experimental: BSK_KF3CT is a cell-based, multiplexed-readout assay that uses keratinocytes and foreskin fibroblasts, a human skin primary cell co-culture, with measurements taken at 24 hours after chemical dosing in a 96-well plate.BSK_KF3CT_MCP1 is an assay component measured in the BSK_KF3CT assay. It measures MCP-1 antibody related to regulation of gene expression using ELISA technology.Data from the assay component BSK_KF3CT_MCP1 was analyzed into 1 assay endpoint. This assay endpoint, BSK_KF3CT_MCP1, was analyzed with bidirectional fitting relative to DMSO as the negative control and baseline of activity. Using a type of binding reporter, gain or loss-of-signal activity can be used to understand changes in the signaling as they relate to the gene CCL2. Furthermore, this assay endpoint can be referred to as a primary readout, because this assay has produced multiple assay endpoints where this one serves a signaling function. To generalize the intended target to other relatable targets, this assay endpoint is annotated to the cytokine intended target family, where the subfamily is chemotactic factor.
# The levels of cell surface (or secreted, indicated by the prefix "s") biomarker endpoints were measured by ELISA. Overt cytotoxicity to cells in confluent adherent cultures (all systems other than the BT system) was assessed by measuring total protein levels using sulforhodamine B (SRB) staining in parallel cultures at the time of biomarker measurements, indicated as SRB endpoints. For proliferation assays for adherent cell types, individual cell types are cultured at sub-confluence and relative cell numbers quantified by SRB staining at time points optimized for each system (48 h: 3C and CASM3C systems; 72 h: BT and HDF3CGF systems; 96 h: SAg system). SRB was performed by staining cells with 0.1% SRB after fixation with 10% TCA and reading wells at 560 nm.Viability and proliferation of PBMC (T cells) was quantified by Alamar Blue reduction for the SAg and BT systems. For PBMC viability (referred to as PBMC Cytotoxicity within the assay endpoint names), cells were plated (75,000/well in a 96-well plate) and then chemical samples added for 1 h before addition of activators, SEB and TSST-1 (20 ng/mL final concentration each). Cells were incubated for 90 h. Then, Alamar Blue (20 uL/well) (Invitrogen, Cat DAL1100) was added for 6 h, and the plates were read with a fluorescence microplate reader at 546/580 nm (excitation/emission). For PBMC proliferation, cells were plated and activated as above but incubated for only 16 h prior to addition of Alamar Blue. Plates were read after 6 h.
SMILES,outcome,AC50
Cc1ccc(N)cc1,inactive,–
Clc1ccc(C(c2ccc(Cl)cc2)C(Cl)(Cl)Cl)cc1,–,12.7 µM (active)
CC(C)(C)OOC(C)(C)CCC(C)(C)OOC(C)(C)C,inactive,–
CC(C)COC(=O)c1ccccc1C(=O)OCC(C)C,inactive,–
N#CC(Br)(Br)C(N)=O,inactive,–
[As]#[In],inactive,–
O=[N+]([O-])c1ccc(Oc2ccc(Cl)cc2Cl)cc1,inactive,–
CCCSC(=O)N(CCC)CCC,inactive,–
OCCOCCO,inactive,–
N#CC(Br)Br,inactive,–
O=C1CCCO1,inactive,–
ClC1=C(Cl)C2(Cl)C3C(Cl)C=CC3C1(Cl)C2(Cl)Cl (stereo not given),–,14.6 µM (active)
c1ccc(N=Nc2ccccc2)cc1,inactive,–
Nc1ccc(N=Nc2ccccc2)cc1,inactive,–
CNC(=O)Oc1cccc2c1OC(C)(C)C2,inactive,–
CN(C)c1ccc(C(=O)c2ccc(N(C)C)cc2)cc1,inactive,–
CCN(CC)N=O,inactive,–
Cc1ccc(N=C=O)cc1N=C=O,inactive,–
CCOC(=O)[C@]1(c2ccccc2)Oc2ccccc2[C@@H]1N,inactive,–
Nc1ccc(Oc2ccc(N)cc2)cc1,inactive,–

SMILES,outcome,AC50
CCNS(=O)(=O)C(F)(F)C(F)(F)C(F)(F)C(F)(F)C(F)(F)C(F)(F)C(F)(F)C(F)(F)F,inactive,47.8 µM (active)
Nc1ccc([N+](=O)[O-])cc1,inactive,–
Nc1ccc(Cc2ccc(N)cc2)cc1,inactive,–
CCN(CC)CCO,inactive,–
c1ccc(C2CO2)cc1 (stereo not given),inactive,–
CC(C)(C)C(O)(CCc1ccc(Cl)cc1)Cn1cncn1 (stereo not given),inactive,–
CCCCOC(=O)c1ccccc1C(=O)OCc1ccccc1,inactive,–
CCCCCCCCOC(=O)c1ccc(C(=O)OCCCCCCCC)c(C(=O)OCCCCCCCC)c1,inactive,–
CN(C)[C@@H]1C(=O)C(C(N)=O)=C(O)[C@@]2(O)C(=O)C3=C(O)c4c(O)cccc4[C@@](C)(O)[C@H]3C[C@@H]12,inactive,–
CN(C)C(=O)Nc1ccc(Cl)cc1,inactive,–
CCCCCCCCn1sccc1=O,–,10.6 µM (active)
Clc1ccc(Cl)c(Cl)c1,inactive,–
Nc1cc(Cl)cc(C(=O)O)c1Cl,inactive,–
c1ccc2c(c1)oc1ccccc12,inactive,–
C1=Cc2cccc3cccc1c23,inactive,–
Cc1ccc(N)c(N)c1,inactive,–
Nc1ccc(Cl)cc1N,inactive,–
CS(=O)(=O)NC(=O)c1cc(Oc2ccc(C(F)(F)F)cc2Cl)ccc1[N+](=O)[O-],inactive,–
O=Cc1ccco1,inactive,–
